Assay results taken from PubChem BioAssay AID1159580 (chemical genetic matrix, 2015).
Out of some 5,500 compounds screened, about 2,000 (36%) were called active. Inconclusive results (about 18%) are left out. Rule as the data show it: active = normalized growth mostly below about 0.91 (no sharp cut-off); inconclusive = no clear call, values can overlap the other calls; inactive = mostly above about 0.92. This is one part of the list.

Experiment: chemical genetic growth profiling, strain panel (AID 1159580);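 also: tested at 20 µM; growth read once vehicle control cultures reached saturation at 30 °C; 1 = growth at the plate median or of vehicle wells; lower values mean less growth of the strain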
Details: S. cerevisiae deletion strains, growth OD

Measured: normalized growth

CO[C@H]1[C@H](O)[C@H](O[C@H]2CC[C@]3(C)C4CC[C@]5(C)C(C6=CC(=O)OC6)CC[C@]5(O)C4CC[C@@H]3C2)O[C@@H](C)[C@@H]1O (some centres undefined)
inactive: locus YAL013W, strain DEP1, stronger effect = lower value 1.01 | locus YAL021C, strain ccr4, stronger effect = lower value 1 | locus YAL026C, strain drs2, stronger effect = lower value 1.01 | locus YAL030W, strain snc1, stronger effect = lower value 1 | locus YBL061C, strain skt5, stronger effect = lower value 0.993 | locus YBR009C, strain hhf1, stronger effect = lower value 1.01 | locus YBR021W, strain FUR4, stronger effect = lower value 1.02 | locus YBR023C, strain chs3, stronger effect = lower value 0.999 | locus YBR171W, strain sec66, stronger effect = lower value 0.984 | locus YBR229C, strain ROT2, stronger effect = lower value 1.01 | locus YBR231C, strain swc5, stronger effect = lower value 1.03 | locus YBR279W, strain paf1, stronger effect = lower value 1.01 | locus YCL011C, strain gbp2, stronger effect = lower value 0.992 | locus YCL016C, strain dcc1, stronger effect = lower value 1 | locus YCL029C, strain bik1, stronger effect = lower value 1.01 | locus YCL061C, strain MRC1, stronger effect = lower value 0.996 | locus YCL069W, strain vba3, stronger effect = lower value 1 | locus YCR088W, strain abp1, stronger effect = lower value 1 | locus YDL005C, strain med2, stronger effect = lower value 0.994 | locus YDL035C, strain GPR1, stronger effect = lower value 1.02 | locus YDL040C, strain nat1, stronger effect = lower value 1.02 | locus YDL074C, strain BRE1, stronger effect = lower value 1.02 | locus YDL101C, strain DUN1, stronger effect = lower value 1.02 | locus YDL134C, strain PPH21, stronger effect = lower value 1 | locus YDL185W, strain tfp1, stronger effect = lower value 1 | locus YDL192W, strain arf1, stronger effect = lower value 1.01 | locus YDR001C, strain nth1, stronger effect = lower value 0.994 | locus YDR069C, strain doa4, stronger effect = lower value 0.997 | locus YDR101C, strain arx1, stronger effect = lower value 0.993 | locus YDR137W, strain rgp1, stronger effect = lower value 1 | locus YDR150W, strain NUM1, stronger effect = lower value 1.01 | locus YDR159W, strain sac3, stronger effect = lower value 0.997 | locus YDR162C, strain NBP2, stronger effect = lower value 1.02 | locus YDR195W, strain ref2 0.989 | locus YDR297W, strain sur2, stronger effect = lower value 1.01 | locus YDR318W, strain mcm21, stronger effect = lower value 1.01 | locus YDR334W, strain swr1, stronger effect = lower value 1.03 | locus YDR335W, strain msn5, stronger effect = lower value 1.01 | locus YDR388W, stronger effect = lower value 1.01 | locus YDR392W, strain spt3, stronger effect = lower value 0.991 | locus YDR502C, strain sam2, stronger effect = lower value 1 | locus YEL003W, strain gim4, stronger effect = lower value 1.02 | locus YEL037C, strain rad23, stronger effect = lower value 1.01 | locus YEL061C, strain CIN8 (second series), stronger effect = lower value 0.987 | locus YEL061C, strain CIN8, stronger effect = lower value 1.01 | locus YER015W, strain faa2, stronger effect = lower value 1 | locus YER016W, strain bim1, stronger effect = lower value 1 | locus YER110C, stronger effect = lower value 1.02 | locus YER111C, strain swi4, stronger effect = lower value 1.01 | locus YER155C, strain BEM2 (second series), stronger effect = lower value 1.03 | locus YER155C, strain BEM2, stronger effect = lower value 1.02 | locus YER167W, strain BCK2, stronger effect = lower value 1.02 | locus YFR010W, strain ubp6, stronger effect = lower value 1.01 | locus YGL078C, strain dbp3, stronger effect = lower value 1 | locus YGL086W, strain mad1, stronger effect = lower value 1.01 | locus YGL167C, strain pmr1, stronger effect = lower value 1 | locus YGL173C, strain kem1, stronger effect = lower value 0.996 | locus YGL227W, strain vid30, stronger effect = lower value 0.997 | locus YGL240W, strain doc1, stronger effect = lower value 1.02 | locus YGL248W, strain PDE1, stronger effect = lower value 1.01 | locus YGL253W, strain hxk2, stronger effect = lower value 0.996 | locus YGR078C, strain PAC10, stronger effect = lower value 1.01 | locus YGR135W, strain pre9, stronger effect = lower value 1.02 | locus YGR229C, strain SMI1, stronger effect = lower value 1.03 | locus YGR252W, strain gcn5, stronger effect = lower value 0.964 | locus YHR013C, strain ard1, stronger effect = lower value 0.98 | locus YHR027C, strain rpn1, stronger effect = lower value 0.979 | locus YHR030C, strain SLT2, stronger effect = lower value 1.01 | locus YHR079C, strain IRE1 (second series), stronger effect = lower value 1.01 | locus YHR094C, strain hxt1, stronger effect = lower value 1.01 | locus YHR129C, strain ARP1, stronger effect = lower value 1.01 | locus YHR142W, strain chs7, stronger effect = lower value 1.02 | locus YHR200W, strain rpn10, stronger effect = lower value 1.01 | locus YIL066C, strain RNR3, stronger effect = lower value 1.01 | locus YIL073C, strain SPO22, stronger effect = lower value 1.02 | locus YIL125W, strain kgd1, stronger effect = lower value 0.997 | locus YIR030C, strain dcg1, stronger effect = lower value 0.998 | locus YJL092W, strain hpr5, stronger effect = lower value 1 | locus YJL095W, strain BCK1 (second series), stronger effect = lower value 0.981 | locus YJL095W, strain BCK1, stronger effect = lower value 1.04 | locus YJL115W, strain asf1, stronger effect = lower value 0.999 | locus YJL129C, strain trk1, stronger effect = lower value 0.974 | locus YJL134W, strain LCB3, stronger effect = lower value 1.01 | locus YJL154C, strain vps35, stronger effect = lower value 1.01 | locus YJL164C, strain tpk1, stronger effect = lower value 0.998 | locus YJL166W, strain qcr8, stronger effect = lower value 1 | locus YJL168C, strain set2, stronger effect = lower value 1.01 | locus YJL187C, strain SWE1 (second series), stronger effect = lower value 1.02 | locus YJL187C, strain SWE1, stronger effect = lower value 0.998
